Screens: PubChem, National Center for Advancing Translational Sciences (NCATS)
KinaseGlo FLuc – Kinase-Glo luciferase inhibition (counter-screen); Q27757; Kinase-Glo luciferase, ATP luminescence, 8 min; Potency, µM (top dose mostly 38.3 µM), inactives show at the highest dose activity change, negative = inhibition, hits mostly inhibitors; 200,000 tested, 0.28% active; note: % is set by controls: 0 for no effect and ±100 for the full control effect; nearly all actives have a fitted effect of over 60% in size
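Recombinant Kinase-Glo luciferase, 10 uM ATP (linear range), luciferin; imidazole pH 7.2 / KCl / MgCl2 / Tween / BSA buffer; 8 min RT; luminescence.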
NPC1 promoter act – NPC1 promoter activation | Potency, µM (doses to about 9.22 µM), without a hit: top-dose activation, hits mostly activators | Huh7 NPC1 promoter luciferase reporter, 24 h | 320,000 tested, 2.4% active; note: % of control where 0% means no effect; nearly all actives have a fitted effect of over 60% in size
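In 1536-well qHTS, Huh7 cells harboring an NPC1 promoter–luciferase construct received compound for 24 h; activation was quantified by luminescence following luciferase reagent addition.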
Rab9 promoter act – activates the Rab9 promoter. Huh7 Rab9 promoter-luciferase reporter, luminescence, 24 h. Potency, µM (highest dose often 9.22 µM), for the others: at the top dose activation, negative = inhibition, actives largely listed as activators. 320,000 tested, 2.8% active. AID 485297; note: % of control where 0% means no effect; nearly all actives have a fitted effect of over 60% in size
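Luminescence read-out: Huh7 cells stably expressing Rab9-luciferase, treated 24 h with compound at 37 °C, then lysed with luciferase reagent for 10 min at ambient before reading.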
FLuc counter – inhibits or activates purified firefly luciferase, miR-21 counter-screen; Potency, µM (top dose mostly 57.5 µM), for inactives: at the highest dose activity change, negative = inhibition, most hits filed as inhibitors; purified FLuc, Km substrates, luminescence inhibition; 360,000 tested, 6.9% active;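 note: plate controls were vehicle for no effect and reference inhibitor for full effect; nearly all actives have a fitted effect of over 55% in size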
Target sequence (P08659 whole entry, looked up): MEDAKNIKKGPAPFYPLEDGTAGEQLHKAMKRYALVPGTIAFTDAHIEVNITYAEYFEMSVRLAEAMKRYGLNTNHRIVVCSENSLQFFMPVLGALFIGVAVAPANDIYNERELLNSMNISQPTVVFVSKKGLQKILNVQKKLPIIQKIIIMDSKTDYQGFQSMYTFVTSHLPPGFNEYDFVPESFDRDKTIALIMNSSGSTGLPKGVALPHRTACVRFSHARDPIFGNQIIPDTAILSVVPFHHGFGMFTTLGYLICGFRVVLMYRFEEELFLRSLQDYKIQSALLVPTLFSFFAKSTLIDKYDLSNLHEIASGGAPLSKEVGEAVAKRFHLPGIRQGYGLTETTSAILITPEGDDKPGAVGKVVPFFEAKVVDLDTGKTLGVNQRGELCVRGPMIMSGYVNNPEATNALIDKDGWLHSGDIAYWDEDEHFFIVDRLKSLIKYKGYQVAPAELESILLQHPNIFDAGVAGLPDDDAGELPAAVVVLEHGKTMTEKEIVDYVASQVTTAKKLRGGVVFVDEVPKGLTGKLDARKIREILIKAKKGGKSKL
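Biochemical qHTS of compounds, final roughly 60 µM downward over six points, against 10 nM purified firefly luciferase using Km concentrations of substrates (10 uM D-luciferin, 10 uM ATP) in Tris acetate pH 7.5 buffer; luminescence output.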
ELG1 genotoxic – induces genotoxicity in HEK293T cells with luciferase-tagged ELG1. HEK293T ELG1-luciferase reporter, luminescence, 16 h. Potency, µM (top dose mostly 46 µM), without a hit: at the highest dose activity change, positive = activation, actives largely listed as activators. 330,000 tested, 1.3% active; note: % of control where 0% means no effect; nearly all actives have a fitted effect of over 60% in size
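Quantitative HTS format in 1536-well plates. HEK293T ELG1-luciferase reporter cells receive test compound and are incubated 16 hr at 37 °C, 5% CO2; ONE-Glo added, 30 min room temperature, then luminescence read.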
SMN2 splice up – increases expression of the SMN2 splice variant; 210,000 tested, 2.8% active; HEK293 SMN2-luciferase splicing reporter, luminescence, 30-36 h; AID 1458; Potency, µM (highest dose often 46.1 µM), without a hit: at the highest dose activity change, positive = activation, most hits filed as activators; note: % of control where 0% means no effect; nearly all actives have a fitted effect of over 55% in size
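qHTS luciferase splicing reporter: luminescence rises when SMN2 exon 7 is included in transfected HEK293 cells. Compound exposure lasted 30-36 h at 37C, with 4.5 mM final sodium butyrate as control, followed by a ONE-Glo read.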
Numbers without * were called inactive; ? = inconclusive; . = not tested or not shown; [ ] = another dose, or the depositor's remark. Most compounds without a hit are left out; they make up all but 7.3% or so of the library. Calls come from the whole dose curve; as a rule, active = well fitted curve in the direction sought with a large enough effect; inconclusive = small, poorly fitted or top-dose-only effect, or another doubt; inactive = no such curve, though single readings can be large; an effect the other way counts as inactive or inconclusive. Potency is the fitted concentration of half-maximal effect.

SMILES	KinaseGlo FLuc	NPC1 promoter act	Rab9 promoter act	FLuc counter	ELG1 genotoxic	SMN2 splice up
Cc1ccc(C(=O)NC2CCCCCCC2)c(Cl)c1	.	0.32µM*	0.32µM*	0.76µM*	1.5µM*	.
COc1ccccc1CN1CC(C(=O)NCc2c(F)ccc(C)c2F)CCC1=O (centres undefined)	.	?	?	30µM*	?	.
COc1ccc(OC)c2c(=S)c3ccccc3[nH]c12	-19%	.	.	.	.	.
COc1ccc(N2CCN(S(=O)(=O)c3ccc4c(c3)CCCN4C(C)=O)CC2)cc1	.	.	.	4%	.	.
COc1ccc(C(=O)c2oc3ccccc3c2NC(=O)c2nc(SC)ncc2Cl)cc1Cl	.	.	.	2%	.	7%
N#Cc1c(NC(=S)NC(=O)c2ccccc2)sc2c1CCC2	2%	19%	?	-17%	?	-17%
CC(=O)Nc1sc(N/N=C\c2ccccc2Cl)nc1-c1cccs1	0%	4%	13%	-18%	?	-20%
COc1ccc(C(=O)O/N=C(\N)c2ccccc2)cc1	.	0.5µM*	1.4µM*	0.21µM*	1.8µM*	.
Cc1ccc(C)c(N2CCN(C(=O)c3c4c(nc5ccccc35)C(=O)N(C3CCCCC3)C4)CC2)c1	.	.	.	-7%	.	.
Cn1c(N)c(C(=O)COC(=O)c2cc(-c3ccco3)nc3ccccc23)c(=O)n(C)c1=O	-1%	1%	-3%	?	-7%	-23%
Cc1ccc(CNC(=O)c2cc(=O)c3cc(C)cc(C)c3o2)cc1	.	.	.	-5%	.	13%
O=C(Nc1cccc(-c2cn3cccnc3n2)c1)c1ccco1	1%	2%	0%	?	-3%	4%
CC(/C=C1\SC(=S)N(CC(=O)O)C1=O)=C\c1ccccc1	.	?	21%	17µM*	16%	.
Cc1ccc(NC(=O)CSCC(=O)NCc2ccco2)cc1	.	-8%	-4%	1%	0%	.
O=C(O)COc1ccc(-c2nnn(Cc3ccccc3F)n2)cc1	0%	9%	-1%	19µM*	7%	7%
Cc1c2c(=O)n(-c3nc4ccccc4s3)nc-2cc(O)n1Cc1ccccc1	.	-5%	-16%	6.7µM*	-1%	.
Cc1ccc(C(=O)Nc2ccc3c(c2)OCCO3)c(C)c1	.	0.089µM*	0.089µM*	0.3µM*	?	.
Cc1ccc(OCc2nc3ccccc3n2Cc2ccccc2Cl)cc1	.	.	.	?	.	-5%
CCC(C)NC(=O)c1ccc(NS(=O)(=O)c2ccc3[nH]c(=O)[nH]c3c2)cc1 (centres undefined)	.	13%	1%	17µM*	?	.
O=C(NCc1cccs1)c1ccc(Cn2c(SCc3ccc(F)cc3)nc3cccnc32)cc1	.	.	.	5.4µM*	.	.
CCOC(=O)N/N=C/c1cc(C)n(-c2ccccc2)c1C	-3%	24%	?	11µM*	?	-15%[1.84 µM]
CSc1nc(-c2ccc(Cl)cc2)c(C#N)c(=O)n1C	2%	-8%	-7%	0%	-2%	-24%
CC(C)Cc1csc(NC(=O)c2ccc(Cl)cc2)c1C(=O)O	1%	11%	0%	?	0%	20µM*
CSc1nnc2c3ccccc3n(CCc3ccccc3)c2n1	0%	-4%	10%	-3%	-17%	4µM*
O=C(Nc1ncc(Cc2cccc(Cl)c2)s1)c1cccs1	-2%	?	?	15µM*	4%	16%
SMILES	KinaseGlo FLuc	NPC1 promoter act	Rab9 promoter act	FLuc counter	ELG1 genotoxic	SMN2 splice up
Cc1ccc2[nH]c3ccccc3c(=O)c2c1	.	?	17%	17µM*	14%	.
O=C(CSc1nc(-c2ccccc2)c2ccccc2n1)Nc1ccc(F)cc1	.	.	.	-2%	.	14%
CCc1cccc(NC(=S)N2CCC(c3ccccc3)C2)c1 (centres undefined)	1%	?	?	24µM*	14%	68%
CSCc1ccc(C(=O)NCCSc2ccc(Br)cc2)cc1	.	?	?	19µM*	?	.
CC(=O)Nc1ccc(SCC(=O)c2cc(C)n(-c3ccccc3F)c2C)cc1	2%	?	23%	6µM*	?	-70%
COc1ccc(-c2cc3c(=O)n(CC(=O)NCCCN4CCC(Cc5ccccc5)CC4)ncn3n2)cc1	.	?	?	4.8µM*	?	.
COc1ccc(C(=O)CSc2ccc(-c3ccco3)nn2)cc1	-1%	0%	-3%	?	1%	11%
COc1ccc(C(=O)O/N=C(\N)c2ccc(Br)cc2)cc1	.	?	?	3µM*	16%	.
Cc1ccc(-n2nc(C)c(/C=N/NC(=O)c3cccnc3)c2Cl)cc1	3%	-3%	-1%	?	-2%	13%
O=C(CSc1nncn2c1cc1sccc12)Nc1ccc(Br)cc1F	.	.	.	-3%	.	.
CCOC(=O)c1sc(-c2ccccn2)nc1C	-3%	-2%	6%	27µM*	13%	17%
CC(Cc1ccco1)NC(=O)c1cccc(S(=O)(=O)N(C)C)c1 (centres undefined)	.	?	?	?	15µM*	.
COC(=O)c1ccc(NC(=O)Cc2ccccc2)cc1	2%	4µM*	2.5µM*	15µM*	?	9%
Cc1ccc2nc(NC(=S)NC(=O)c3ccco3)sc2c1	-2%	1.4µM*	3.5µM*	0.48µM*	?	11µM*
Cc1ccc(-n2cnc3cc(C(=O)NCCC4=CCCCC4)ccc32)c(C)c1	.	.	.	-13%	.	.
COc1ccc(OC)c(S(=O)(=O)NCCc2sc(C)nc2C)c1	.	.	.	1%	.	.
COc1ccc(NCc2cc3cc4c(cc3n(CC(=O)Nc3ccc(C)c(C)c3)c2=O)OCO4)cc1	.	.	.	-1%	.	.
NCCOc1ccccc1OCCN	7%	1%	-8%	0%	9%	-11%
CCn1cc(C(=O)NCCc2ccc(Cl)cc2)c(=O)c2cc(S(=O)(=O)N3CCC(C)CC3)ccc21	.	.	.	3%	.	4%
Nc1cc(=O)[nH]c(SCC(=O)Nc2cc(S(=O)(=O)N3CCCCCC3)ccc2Cl)n1	.	.	.	.	-4%	.
C(=N\n1cnc2ccccc21)/c1cccnc1	-3%	10%	16%	?	17%	-41%
Cc1cc(C(=O)Nc2ccc3c(c2)OCCO3)co1	-17%	3.2µM*	4.5µM*	3.4µM*	?	.
Cc1cc2c(cc1Cl)N(C(=O)Nc1ccc(Oc3cccnc3C)nc1)CC2	.	-33%[46.1 µM]	-31%[46.1 µM]	.	.	.
Cc1ccc(O)c(CNc2cnc3ccccc3c2)c1	.	25%	2%	?	12%	.
